Shiga toxin inh: blocks Shiga toxin action in Vero cells | 9.2% of 290,000 active | AID 2315 | inhibition, % at 38.7 µM | Vero cells, Shiga toxin protein synthesis inhibition reporter; in the data active means inhibition mostly above about 28%, no sharp cut-off; inactive means mostly below about 43%; further: 0% is about no effect
SARS PLpro yeast: SARS-CoV PLP inhibition in yeast | Potency, µM (titrated, usually from 32.9 µM), for the others: at the highest dose activity, positive = growth rescue, actives largely listed as activators | S. cerevisiae expressing SARS-CoV PLpro, growth rescue | 0.19% of 330,000 active; calls by dose curve; further: potency means the concentration at half of the fitted maximal effect; 0% is about no effect; nearly all actives have a fitted effect of over 55% in size
NS1 inh: influenza NS1 inhibition | Potency, µM (doses to about 46.1 µM), for inactives: top-dose activity, positive = more growth | 0.4% of 270,000 active; calls by dose curve; further: potency means the concentration at half of the fitted maximal effect; actives are rising curves; nearly all actives have a fitted effect of over 50% in size
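Read-out: OD600 growth recovery of NS1-expressing budding yeast. Cells grown overnight at 30C in -URA glucose medium, washed, resuspended and diluted 1:100 in 2% galactose assay medium, pH 6.0. Same strain lacking NS1 served as positive control.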
Pf growth 48h: inhibits P. falciparum growth in the first generation, 48 h | P. falciparum luciferase growth in erythrocytes, 48 h | Potency, µM (series often up to 28.7 µM), for inactives: at the highest dose activity change, negative = inhibition, actives largely listed as inhibitors | 5.9% of 310,000 active | AID 504832; further: potency means the concentration at half of the fitted maximal effect; on the % scale 0 is the no-effect control and ±100 the full control effect
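Here the parasites carry a stable luciferase gene and grow inside erythrocytes in Albumax-based RPMI medium with compound for one erythrocytic cycle. Activity is scored as loss of luminescent signal.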
Pf growth 96h: inhibits malaria parasite growth, 96 h; Potency, µM (top dose mostly 28.7 µM), for the others: at the top dose activity change, negative = inhibition, most hits filed as inhibitors; P. falciparum luciferase reporter growth, 96 h; 6.9% of 320,000 active; further: potency means the concentration at half of the fitted maximal effect; on the % scale 0 is the no-effect control and ±100 the full control effect
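Readout is luminescence from an integrated firefly luciferase in P. falciparum. Red cells, 2% hematocrit and 0.05% parasitemia final, were cultured with compound through two parasite generations (96 hours) at 37 C, 5% CO2.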
CHX counter: counter-screen hit for Shiga toxin inhibitors, cycloheximide; cell reporter, cycloheximide protein synthesis inhibition counterscreen; max response, %; 12% of 300,000 active; AID 2314; in the data active means max response mostly above about 13%, no sharp cut-off; inactive means mostly below about 14%; further: read at 38.3 µM for the half of the compounds with a filed dose; 0% is about no effect
An asterisk follows results filed as active; i = inactive; u = inconclusive; x = no result shown; [ ] = remark or other dose. Sampled rows, rich in hits. Any-hit rate of the full collection: about 21%. Unless noted, the call rests on the fitted dose curve; in most records, active means well fitted inhibition curve with a large enough effect; inconclusive means small, poorly fitted or top-dose-only effect, or another doubt; inactive means no such curve, though single readings can be large or run the other way.

SMILES	Shiga toxin inh	SARS PLpro yeast	NS1 inh	Pf growth 48h	Pf growth 96h	CHX counter
O=C(NC(=S)Nc1ccccc1N1CCCC1)c1ccccc1Br	4	13%	5%	u	27%	7
Cc1ccc2[nH]c(C(=O)N3CCCCC3)cc2c1	x	-1%	-11%	62%	149%	26*
CCOC(=O)c1c(NC(=S)Nc2ccccc2)sc2c1CCN(CCc1ccccc1)C2	-22	2%	u	13µM*	2.3µM*	-7
CCOC(=O)C1=C(C)NC(C)=C(C(=O)OC)C1c1ccco1 (centres undefined)	11	-1%	1%	u	13µM*	2
O=C(Nc1ccc(-c2nnc(-c3ccccc3)o2)cc1)C(F)(F)F	73	-5%	-17%	160%	-6%	49*
COc1ccccc1-c1ccc(=O)n(CC(=O)NCc2cccs2)n1	40*	3%	x	42%	4%	26
CCCCCCCC(=O)Nc1cc(C(=O)NCc2ccc(C)cc2)ccc1N1CCC2(CC1)CC(c1ccccc1)=NO2	2	4%	6%	-15%	u	1
COc1nc(OC)nc(Oc2ccc([N+](=O)[O-])cc2Cl)n1	1	12%	-17%	1%	9%	-1
Clc1cccc(-c2nnc3sc(-c4ccc5c(c4)OCO5)nn23)c1	-10	-1%	-37%	19%	u	-4
c1ccc(COc2ccc(-c3csnn3)cc2)cc1	60*	-1%	-14%	129%	105%	60*
CCC(Sc1nc(N)cc(N)n1)C(=O)O (centres undefined)	-13	2%	11%	x	3.3µM*	-4
O=C(N/N=C/c1cn(-c2ccccc2)nc1-c1cccnc1)c1cccnc1	2	3%	x	u	u	5
CCCOc1ccc(CCCN=C(N)N)cc1Cl	27	-2%	-3%	u	-12%	0
CC1(C(=O)OCC(=O)c2c[nH]c3ccccc23)CC1(Cl)Cl (centres undefined)	85*	-21%	-108%	x	11%	53*
CC(CCc1ccccc1)NC(=O)c1ccc(NC(=O)c2cccc(Br)c2)cc1 (centres undefined)	-14	-10%	-1%	15µM*	9.3µM*	-7
Cc1ccc2c(c1)N(CC(=O)NCCN1CCOCC1)C(=O)CO2	x	x	6%	x	x	x
Nc1nonc1C(=O)N/N=C/c1ccncc1	25	-4%	x	21%	u	14
CCc1cc(=O)oc2c3c(cc(OCC(=O)NCc4ccccn4)c12)OC(C)(C)CC3	-3	-9%	-39%	u	u	-1
Cc1ccc(-c2cc(C(=O)N3CCN(c4ccccc4O)CC3)c3ccccc3n2)o1	66*	-12%	-58%	u	13µM*	35*
CCCc1cc(=O)oc2c3c(cc(OCC(=O)NCC4CCC(C(=O)O)CC4)c12)OC(C)(C)CC3 (centres undefined)	-1	7%	9%	u	1.3µM*	6
CCCC(=O)Nc1cccc(NC(=O)c2ccc3c(c2)OCCO3)c1	64*	-2%	-65%	47%	u	23*
Cc1ccc(S(=O)(=O)N(C)Cc2ccc(C(=O)N/N=C/c3ccc(OC(F)F)cc3)cc2)cc1	-3	12%	6%	9%	-15%	1
COc1ccc(-c2csc(NC3CCCCC3)n2)c(OC)c1	60*	-2%	10%	9.3µM*	u	26*
CN(C)c1ccc(C(C(=O)NCC2CCCO2)N(C(=O)c2snc(C(N)=O)c2N)c2ccc3c(c2)OCO3)cc1 (centres undefined)	-1	-9%	-16%	u	u	-3
O=[N+]([O-])c1cc(CN(CCO)CCO)ccc1O	-10	1%	4%	67%	47%	-2
SMILES	Shiga toxin inh	SARS PLpro yeast	NS1 inh	Pf growth 48h	Pf growth 96h	CHX counter
C/C(=N\NC(=O)Nc1ccccc1)c1ccc2ccccc2c1	-13	-11%	19%	-10%	-7%	2
COCC(=O)Nc1cc(C(=O)Nc2ccccc2C)ccc1Cl	89	-3%	-15%	1%	34%	8
Clc1cccc(/C=N/N2CCN(Cc3ccccc3)CC2)c1	51	24%	-2%	46%	-15%	21*
N#Cc1c(-c2ccccc2)ccnc1Oc1ccccc1	59*	-5%	-7%	42%	18%	24*
COc1cccc(N(CC(=O)NCCSc2ccccn2)S(=O)(=O)c2ccccc2)c1	-3	1%	-4%	13µM*	5%	-3
COc1cccc(NC(=O)COC(=O)c2ccccc2C(=O)N(C)c2ccccc2)c1	x	-2%	x	u	-29%	x
O=C(Nc1cccn2ncnc12)c1cccc(C(F)(F)F)c1	44	-4%	x	447%	202%	24*
COc1cc(NC(=O)c2cc3ccccc3cc2OC)ccc1NC(=O)c1cccs1	-3	-3%	0%	-4%	1%	1
CCOc1ccc(CNc2ccc3c(c2)ncn3C(C)(C)C)cc1	40*	8%	-6%	u	136%	24*
CCOC(=O)c1cnc2c(ccc3ccccc32)c1N	x	1%	-24%	92%	139%	34*
CC(C)CC(=O)NC(=S)Nc1ccc(N2CCN(C(=O)c3cccs3)CC2)cc1	13	1%	9%	10µM*	u	-2
CSc1nc2nccc(-c3ccc(Oc4ccccc4)cc3)n2n1	-11	-5%	-7%	u	x	2
Oc1ccc(-c2nc3ncccn3c2Nc2ccc3c(c2)OCCO3)cc1	36	4%	-31%	x	u	15
Cc1ccc(C(=O)Nc2ccc(-c3csc(C)n3)cc2)cc1	118*	-2%	1%	418%	288%	35*
CC1(C)Cc2c(sc3nc(C4CC4)n(N)c(=O)c23)CO1	15	-1%	0%	56%	83%	0
COc1ccccc1CN1C[C@@H]2C[C@@H](c3ccc(C)cc3)N3CCC[C@@]23C1=O	-10	-1%	-4%	u	u	-4
O=C(NCCc1ccc(Cl)cc1)C1CC(=O)N(CCc2ccccc2)C1 (centres undefined)	-3	0%	-7%	18%	4.1µM*	18
CCc1ccccc1OC[C@@H](O)CN[C@H]1CCCc2ccccc21	x	x	x	1.9µM*	1.7µM*	x
CCOc1ccc(C(CCc2ccccc2)NC(=O)c2ccccc2)cc1OCC (centres undefined)	18	-7%	-2%	4.7µM*	x	-3
CCc1ccc(CN(C)C(=O)CCc2nc3ccccc3n(-c3ccc(OC)cc3)c2=O)cc1	-18	-8%	x	u	13µM*	4
CNC(=S)NNC(=O)c1sc(-c2cc(C)on2)nc1C	2	0%	-4%	-20%	-17%	-1
O=C(NCc1ccco1)c1ccc(N2CCCCC2)c([N+](=O)[O-])c1	41*	-36%	-11%	8.3µM*	6.6µM*	20*
CC[C@@]12C(=O)N(c3cccc(F)c3)C(=O)N1[C@H](c1ccc(Cl)cc1)[C@@H]1C(=O)N(C3CCCCC3)C(=O)[C@@H]12	x	-12%	x	u	u	x
COc1ccc(NC(=O)COc2ccc(C)cc2)c([N+](=O)[O-])c1	86*	-8%	x	454%	-3%	44*
Cn1c2ccccc2c2cc(/C=N/NC(=O)c3ccc(O)cc3O)ccc21	72*	-2%	8%	-30%	37%	32*
CC(=O)N(CCN(C)C)c1nc2cc3c(cc2s1)OCCO3	66*	1%	-7%	73%	36%	31*

Screening results: PubChem, National Center for Advancing Translational Sciences (NCATS)
